PubChem BioAssay (NCI)
About 83,000 compounds went through this panel and 20% of them were active in at least one assay; those are over-represented in the sample as a whole.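 Single-dose data. Exposure time 48 hours. Values below 10 considered active.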 Active and inactive are the calls of the source.

test system: SW-620 colon; experiment: NCI-60 one-dose screen, 48 h (100 = growth as untreated, 0 = no growth, -100 = all killed); settings: 10 µM

| SMILES | growth |
| --- | --- |
| N#CSCC1CC(O)(c2ccccc2)CC(c2ccc(Cl)cc2)O1 (stereo unspecified) | -53.5% (active) |
| CS(=O)(=O)Nc1cccc(-c2cc(-c3ccccc3Cl)c(C#N)c(N)n2)c1 | 24.5% (inactive) |
| O=C(/C=C/c1cc2ccccc2[nH]c1=O)c1ccc2c(c1)OCO2 | 99.6% (inactive) |
| CC(C)(Cl)CCC1=C(Cl)C(=O)c2ccccc2C1=O | 7.89% (active) |
| O=C1C(c2ccccc2)C2C=CC(C2)N1O (stereo unspecified) | 109% (inactive) |
| CC(C)(C)NC/C(=C\c1ccccc1)C(=O)c1ccccc1 | -30.6% (active) |
| NC(=O)c1ccc(-c2cccc3c(=O)nc(N4CCOCC4)oc23)cc1 | 104% (inactive) |
| COC(=O)C1(C)Cc2cc(OC(C)=O)c(OC(C)=O)cc2N1 (stereo unspecified) | 58.6% (inactive) |
| CC(=O)c1nc2ccccc2n1CCN1CCN(C)CC1 | 29.6% (inactive) |
| Nc1nccc(Nc2ccccc2)n1 | 106% (inactive) |
| COc1cc(C2CC(c3ccc(Nc4ccnc5cc(Cl)ccc45)cc3)=NN2c2ccc(Cl)cc2)cc(OC)c1OC (stereo unspecified) | 39.4% (inactive) |
| COc1cc(-c2cc(-c3cc4c([nH]c5ccccc54)c(-c4cc(OC)c(OC)c(OC)c4)n3)cc(-c3ccccc3)n2)cc(OC)c1OC | 41.4% (inactive) |
| COc1ccc(-c2nsc3c2NC(=O)CC3c2ccc(F)cc2)cc1 (stereo unspecified) | 21.4% (inactive) |
| ClC(Cl)(Cl)c1nc2nccnc2[nH]1 | 107% (inactive) |
| COc1ccc(-c2cc(/C=C3\C(=O)Nc4ccc(Cl)cc43)[nH]n2)cc1OC | 97.1% (inactive) |
| CCOC(=O)C1CCc2c(ccc3ccccc23)N1CCC#N (stereo unspecified) | 91.9% (inactive) |
